Source: the OligoGym collection

The sequences below were run against ARL4D (assay: pooled miR-30 sensor sort-seq; sequence = guide strand). Details: shRNA.

Going from TATAAGAGCGCCACAGTGGTCG to TCGGTGTTGAAGCCTTTGGTGG, the sensor-assay potency score (higher = more potent) falls from -0.158 to -1.59.

Compared with TGGAAGGTGATGCCACGCGATC, TCCTCTTGAGGATCATCTCATA is lower in sensor-assay potency score (higher = more potent): -1.76 for the first, -1.96 for the second.

Compared with TTCTCGGTGTTGAAGCCTTTGG, TTGTTGGCCAGCACCAGCACTG is higher in sensor-assay potency score (higher = more potent): -1.06 for the first, -0.806 for the second.

First: TTCCTCTTGAGGATCATCTCAT
Second: TGATTCGGTGCAACTCCACCTT
The sensor-assay potency score (higher = more potent) of the first is lower: 0.0255 for the first, 0.0703 for the second.

First: TGGACAAACTCCTTGAACTTGA
Second: AACACTAGACCGTCTGTCCGGC
The sensor-assay potency score (higher = more potent) of the first is lower: -0.891 for the first, -0.396 for the second.

Going from TCCACCACAAACACTAGACCGT to ACACTCTGGACAAACTCCTTGA, the sensor-assay potency score (higher = more potent) falls from -0.55 to -0.682.

Compared with TAGACCGTCTGTCCGGCGGGTA, TACGTCTCCACAGTCCTGCAGC is higher in sensor-assay potency score (higher = more potent): -1.34 for the first, -0.421 for the second.

TTGGAAGGTGATGCCACGCGAT was tested, and the sensor-assay potency score (higher = more potent) was -0.67.

What follows are sequences tested against ARL8B in the same assay as above. Details: shRNA.

Compared with TAATTCTAGGATTATAGCCAAG, TTTCTCTATCCTGAATAGCAGA is higher in sensor-assay potency score (higher = more potent): -1.33 for the first, -1.1 for the second.

Compared with TTTCCAAGCACTAGCACTGGAA, TATCTTCACTGAATTGACCTGA is higher in sensor-assay potency score (higher = more potent): -1.03 for the first, 0.755 for the second.

Going from TATCATGTAAACAATAGCATTG to TTACCTTTAGTTACCTTCCTCA, the sensor-assay potency score (higher = more potent) rises from -1.05 to 0.244.

Going from TTTCACGATCTGCAGCATCTAT to TGTGATATCTATATTATCCTTT, the sensor-assay potency score (higher = more potent) rises from -0.778 to 0.458.

Going from TTTATCTAGAAGATTATGTAGC to TTTCGGGAAGCTTCTATCTTTT, the sensor-assay potency score (higher = more potent) falls from 0.313 to -1.11.

Compared with TTGAATAGCAGCAAATTTCTCT, TAAACAATAGCATTGACTCCTC is lower in sensor-assay potency score (higher = more potent): 0.213 for the first, -0.391 for the second.

Each sequence was assayed against ARPC1A in the same assay as above. Details: shRNA.

Going from AAATTTGCGACAATCTTGCTTG to TTGAGTGATGCTATTCTGGTGC, the sensor-assay potency score (higher = more potent) rises from -0.036 to 0.522.

Compared with TTTTGGAATATCTAACTTGGAG, TTTGGAATATCTAACTTGGAGA is higher in sensor-assay potency score (higher = more potent): -0.944 for the first, -0.835 for the second.

Compared with TTGGCTTCCAAACACCATCTTT, TATTCAAACAAAACCACACGGC is higher in sensor-assay potency score (higher = more potent): -0.586 for the first, -0.11 for the second.

First: TAACAAACAGAAATGAGTCGTG
Second: TGAAGTCACATGATCCTGCTGC
The sensor-assay potency score (higher = more potent) of the first is higher: 0.708 for the first, 0.622 for the second.

Compared with TATAGATGTGCACTTCGTGATT, TCTGAGACAAATGACACACTTA is higher in sensor-assay potency score (higher = more potent): -0.958 for the first, 0.156 for the second.

Going from TTTAATGTGCTTGCTCACCCAC to ATTTGAAGTCACATGATCCTGC, the sensor-assay potency score (higher = more potent) rises from -0.282 to 0.383.
